# From PubChem BioAssay (NCI)
# This is part of a sample that, as a whole, favours compounds with a hit. Of some 83,000 tested, about 20% had one in any assay.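 The test compound was applied at a single concentration to cells in 96-well plates for 48 hours, and percent growth was recorded.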 Values without a mark were called inactive. Activity calls are given as the source filed them. Rule for the calls: active = growth percent below 10; inactive = the rest.
# Key:
# Assay in all cases: NCI-60 one-dose screen, 48 h (100 = growth as untreated, 0 = no growth, -100 = all killed)
# Settings in all cases: 10 µM unless noted
# T-47D breast = test system: T-47D breast
# BT-549 breast = test system: BT-549 breast
# MDA-MB-435 melanoma = test system: MDA-MB-435 melanoma
# SW-620 colon = test system: SW-620 colon
# MCF7 breast = test system: MCF7 breast
# HCT-116 colon = test system: HCT-116 colon
# HCC-2998 colon = test system: HCC-2998 colon
# KM12 colon = test system: KM12 colon
SMILES,growth (T-47D breast),growth (BT-549 breast),growth (MDA-MB-435 melanoma),growth (SW-620 colon),growth (MCF7 breast),growth (HCT-116 colon),growth (HCC-2998 colon),growth (KM12 colon)
Nc1n[nH]c2cccc(C#Cc3cccc(C(=O)Nc4cccc(C(F)(F)F)c4)c3)c12,46.9%,84.9%,52.5%,55.9%,71.6%,27.5%,62%,46.7%
CC(C)(C)c1ccc(NS(=O)(=O)c2ccc3nc(NC(=O)c4cnccn4)[nH]c3c2)cc1,25.6%,26.6%,-41% (active),18.1%,18%,25.4%,70.2%,16.6%
O=C(Cn1c(C(=O)c2ccccc2)nc2ccccc21)c1ccc(F)cc1,58.7%,60.2%,-32% (active),22.9%,36.4%,39.2%,50.1%,43.9%
CCc1ccc(-c2cn3ccnc3c(-c3ccc4ncn(Cc5ccccc5)c4c3)n2)cc1,5.18% (active),84.1%,49.1%,81.2%,42%,38.8%,74.8%,54.3%
C#CCNC(=O)c1cccc2c1cc(C)n2-c1nc2c(c(NCc3ccccc3)n1)CCCC2,-11.6% (active),-38.7% (active),-61.3% (active),-4.61% (active),-0.959% (active),-41.5% (active),-84.2% (active),-43.6% (active)
Cc1cc2nc3c4cccc(O)c4n(CCN(C)C)c3nc2cc1C,64.3%,77.4%,45.4%,20.6%,23.5%,22%,24.5%,37.7%
O=Cc1ccc(-c2cn3ccnc3c(-c3ccc4ncn(Cc5ccccc5)c4c3)n2)cc1,1.99% (active),66.2%,87%,95.8%,52.2%,7.44% (active),105%,96.3%
CCCCCC(=O)Oc1ccc(/C(=C(/C)Cc2ccc(OC)cc2)c2ccc(OCCCN(C)C)cc2)cc1,51.2%,88.8%,53.2%,82.4%,20.1%,56.5%,69.3%,73.6%
OCc1cnccc1NCCCCOc1ccc(Oc2ccccc2)cc1,35.4%,62.6%,59.9%,49.2%,33.2%,31.3%,89.6%,64.8%
Cc1cc(C(=O)/C=C/c2ccc[nH]2)ccc1-n1ccc(C(F)(F)F)n1,85%,-35% (active),97.4%,96.6%,82.7%,88.5%,108%,-14% (active)
O=C1c2ccccc2C(=O)c2c([N+](=O)[O-])ccc(Cl)c21,46.7%,88.5%,106%,28.9%,71.7%,63.6%,104%,79.1%
COC(=O)CNC(=O)[C@]12CCC(C)(C)C[C@H]1C1=CC[C@@H]3[C@@]4(C)Cc5c([nH]c6ccccc56)C(C)(C)[C@@H]4CC[C@@]3(C)[C@]1(C)CC2,57.1%,102%,97.8%,88.8%,79.9%,95%,103%,92.3%
COc1ccc(C(=O)CSc2nc(-c3cc(OC)ccc3OC)cc(-c3ccc(Cl)cc3)c2C#N)cc1,32.3%,10.8%,26%,50.7%,46.5%,30.2%,78.3%,48.3%
C#CCNC(=O)[C@]1(C)CC[C@]2(C)CC[C@@H]3C(=CC[C@H]4[C@@]3(C)CC[C@H]3C(C)(C)C(=O)CC[C@]43C)[C@@H]2C1,77.1%,101%,97.3%,105%,83.3%,81%,101%,92.3%
O=C(CCN1CCCC1)Nc1ccc2c(NCCc3ccccc3)c3ccccc3nc2c1,1.89% (active),-15.3% (active),-92.1% (active),-44.9% (active),-19.4% (active),-38.2% (active),-56.8% (active),-15.6% (active)
NC1=NN=C(N)C1=Cc1cc2ccccc2n2nnnc12,88.4%,94.7%,108%,98.2%,89.9%,104%,108%,105%
CC(=O)N1c2ccccc2NC2=C(C(=O)NC2(C)C)C1c1ccco1 (stereo not given),110%,86%,-19.1% (active),81.1%,37.9%,87.8%,88.1%,51.2%
Cc1nc2ccc(Cl)cn2c1-c1nnc(SCc2ccc([N+](=O)[O-])cc2)o1,79.8%,12.9%,61.2%,76.1%,55.2%,58.4%,83.5%,72.9%
COc1ccc(C(=O)C2C(C#N)C(C#N)C3C=Cc4ccccc4N32)cc1 (stereo not given),42.5%,63.9%,-47.8% (active),26.5%,9.25% (active),15.9%,33.6%,6.36% (active)
COc1ccc2c(c1)oc1c(C)c3c(c(C)c12)C(=O)N(CCN1CCOCC1)C3=O,106%,97.6%,105%,93%,109%,83%,111%,96.1%
O=C(Cc1ccc(/C=C/C(=O)c2ncc[nH]2)cc1)Nc1ccc(Cl)cc1,23.2%,29.3%,23.8%,-35.3% (active),13%,-47.5% (active),79.4%,-39% (active)
O=C(/C=C(/C=C/c1coc2ccccc12)OB(F)F)/C=C/c1coc2ccccc12,88.1%,99.3%,48.1%,86.3%,82.8%,75.3%,98.8%,91.3%
CN1CCN(C(=O)[C@]23CCC(C)(C)C[C@H]2C2=CC[C@@H]4[C@@]5(C)C/C(=C/c6cccnc6)C(=O)C(C)(C)[C@@H]5CC[C@@]4(C)[C@]2(C)CC3)CC1,34.5%,82%,59.1%,44.6%,22.9%,20%,66.6%,55.1%
CCCCCCNC(=O)Oc1ccc(/C(=C(\C)c2ccccc2)c2ccc(OCCCN(C)C)cc2)cc1,46.2%,85.4%,48.3%,92.4%,21.3%,47.1%,86.7%,74.3%
c1ccc(Cn2cnc3ccc(-c4nc(-c5ccc6c(c5)ncn6C5CCCCC5)cn5ccnc45)cc32)cc1,-2.12% (active),-44.7% (active),-6.16% (active),2.17% (active),2.03% (active),-75.7% (active),-88% (active),-39.4% (active)
COc1cc2oc(-c3cccc(C(=O)Nc4ccc(Br)cc4)c3)cc(=O)c2c(OC)c1OC,36%,45.8%,65.6%,94.6%,78.1%,45.6%,81.9%,46.6%
Cc1c2cc[nH]c(=O)c2c(C)c2c1[nH]c1cc(OCCN3CCN(C)CC3)ccc12,22.7%,33.3%,4.54% (active),9.61% (active),-11.6% (active),7.2% (active),35%,8.55% (active)
C[C@H]1[C@H](C)CC[C@]2(C(=O)Nc3ccc4ncccc4c3)CC[C@]3(C)C(=CC[C@@H]4[C@@]5(C)CCCNC(C)(C)[C@@H]5CC[C@]43C)[C@H]12,78%,92%,-91.8% (active),-83.9% (active),-83.4% (active),-100% (active),-84.4% (active),-60.5% (active)
O=S(=O)(NCCCNc1nccc(-c2c(-c3cccc(O)c3)nc3occn23)n1)c1ccc(Cl)cc1,64.2%,102%,33.8%,109%,82.6%,61.9%,120%,86.2%
N#C/C(=C\c1ccc(Cl)cc1)n1nnc2cc(F)c(F)cc21,19.8%,11.7%,5.95% (active),-15% (active),12%,-11.6% (active),16.8%,16.2%
